The source of these data is PubChem BioAssay.

The target of the experiment is Albumin (Bos taurus) (UniProt P02769). Kind of experiment: compounds binding labelled BSA control protein – biochemical, small-molecule microarray, Alexa647 label, 635/667 nm fluorescence, artefact control for SMM control protein annotation, profiling panel (AID 1118).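 Also: score merges 667 nm emission intensity and signal-to-noise per printed compound spot.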 The settings on record: BSA-A647 binding, fluorescence 635 nm, higher = more signal.
Chain of Albumin (Bos taurus) (P02769 whole entry, looked up): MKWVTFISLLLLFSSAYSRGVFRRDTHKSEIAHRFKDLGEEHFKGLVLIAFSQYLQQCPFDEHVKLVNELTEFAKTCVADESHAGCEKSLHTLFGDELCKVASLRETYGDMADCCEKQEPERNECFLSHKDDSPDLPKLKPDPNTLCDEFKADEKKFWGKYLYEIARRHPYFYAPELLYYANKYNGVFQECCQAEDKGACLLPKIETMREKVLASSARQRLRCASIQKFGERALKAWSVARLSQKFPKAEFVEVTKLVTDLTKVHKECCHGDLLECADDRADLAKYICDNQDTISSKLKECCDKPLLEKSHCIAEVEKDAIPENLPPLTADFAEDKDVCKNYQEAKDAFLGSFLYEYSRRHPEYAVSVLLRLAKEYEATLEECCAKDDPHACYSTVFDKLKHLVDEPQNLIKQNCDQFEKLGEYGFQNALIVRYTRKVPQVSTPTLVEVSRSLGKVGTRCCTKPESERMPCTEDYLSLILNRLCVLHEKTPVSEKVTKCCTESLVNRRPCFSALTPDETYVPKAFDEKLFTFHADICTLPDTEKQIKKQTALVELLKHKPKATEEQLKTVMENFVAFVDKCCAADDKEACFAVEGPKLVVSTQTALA
In the case of `COCCOC(=O)N1C(=O)[C@@]2(c3cc(C#CC4(O)CCCCCC4)ccc31)[C@H](C(=O)N1CCCCCCC1)[C@H]1C(=O)O[C@H](c3ccccc3)[C@H](c3ccccc3)N1[C@@H]2c1ccc(O)cc1`, the composite z-score is -0.653.
As for `C=CCC(OC(C)=O)[C@@H]1[C@@H](N(Cc2cc3ccccc3o2)C(=O)Cc2ccc(F)cc2)c2cc(OCCCO)ccc2N1C(=O)c1ccc(-c2ccccc2)cc1` (stereo partly specified), the figure is -0.182; as for `O=C(CS)NCCCCCNC(=O)[C@H]1C[C@H]2C(=O)N[C@@H](Cc3ccccc3)C(=O)N2[C@H]1c1ccc(O)cc1`, 0.237.
Then `CO[C@H]1COC(=O)CC=C[C@@H](C)COC(=O)[C@@H](C)NC(=O)CC=C[C@@H]1C`, with -1.07; and `CCC(=O)[C@]12O[C@@]3([C@@H]4C(=O)OCC[C@@H]41)N(Cc1ccccc1)C(C)=C(C(=O)OC)[C@@H](c1ccccc1)N3C2=O`, with 0.226.
As for `C[C@]1(C(=O)NCCN2CCOCC2)c2ccccc2C(=O)N(Cc2ccccc2)[C@H]1c1ccc(CO)cc1`, the figure is -0.0435.
On to `CC[C@H]1C2=C3C(CC[C@H]4C(OC)OC[C@](C)([C@@H]34)N(C(=O)OC(C)(C)C)C2)C(CO)C1CO` (stereo partly specified), for which the composite z-score amounted to 1.05.
As for `O=C1c2ccccc2[C@@]2(Cc3ccccc3N(CC(F)(F)F)C2=O)[C@H](c2ccc(CO)cc2)N1C1CCCCC1`, the figure is -0.976.
Then `C=C(C(=O)CC[C@H](OC(=O)c1ccccc1-c1ccccc1C(=O)O)c1ccc(CO)o1)C(C)C`, with 0.178; and `CC1=C([C@H](O)CCc2ccccc2)[C@H](CO)[C@@H]2C(=O)N(Cc3ccccc3)C(=O)[C@@H]2C1`, with 0.427; and `O=C1O[C@H](c2ccccc2)[C@H](c2ccccc2)N2[C@H]1[C@@H](C(=O)NC[C@H](O)c1ccccc1)[C@]1(C(=O)Nc3ccc(C#CC4=CCCCC4)cc31)[C@H]2c1ccc(OCCO)cc1`, with 0.534.
`COc1cc(Cc2cc3c(c(CCc4ccccc4)n2)[Si](C(C)C)(C(C)C)OC3)cc(OC)c1OC` returned a composite z-score of -0.237.
As for `CO[C@H]1O[C@H](CO)[C@@H](OC(=O)CCc2ccccc2)[C@@H]2OC(=O)[C@H](Cc3cccc(Br)c3)C/C=C/C[C@@H](Cc3cccc(Br)c3)C(=O)O[C@@H]12`, the figure is 0.803; as for `Cc1ccc(S[C@]2(C(=O)NCCCN(C)C)CC(=O)N(C3CCCCC3)[C@@H]2c2ccc(CO)cc2I)cc1`, -1.58; as for `COC(=O)[C@@]1(Cc2ccccc2CN=[N+]=[N-])N=C(c2ccc(OCCCO)cc2)O[C@H]1c1ccccc1N=[N+]=[N-]`, -0.0759.
As for `CO[C@@H]1COC(=O)[C@H](C)NC(=O)CC=C[C@@H](C)[C@H](OC)COC(=O)[C@H](C)NC(=O)CC=C[C@H]1C`, the figure is -0.406.
Then `COCCOC(=O)N1C(=O)[C@@]2(c3cc(C#CCNC(N)=O)ccc31)[C@H](c1ccc(OCCO)cc1)N1[C@H](c3ccccc3)[C@H](c3ccccc3)OC(=O)[C@H]1[C@@H]2C(=O)Nc1nc2ccccc2s1`, with -0.76; and `C=CC[C@@]1(C(=O)N2CCOCC2)N=C(c2ccc(OCCCO)cc2)O[C@@H]1c1ccccc1`, with 0.18; and `COc1cc2c(cc1OC)CN(C(=O)[C@H]1[C@@H]3C(=O)O[C@@H](c4ccccc4)[C@@H](c4ccccc4)N3[C@@H](c3ccc(O)cc3)[C@]13C(=O)Nc1ccc(C#CC4(O)CCCCCC4)cc13)CC2`, with 0.693.
As to `O=C/C=C/c1ccccc1Cl`, the composite z-score was 0.95.
Then `C=CCC(OC(C)=O)[C@@H]1[C@@H](N(Cc2cccc3ccccc23)C(=O)Cc2ccc(F)cc2)c2cc(OCCCO)ccc2N1C(=O)Cc1ccc2ccccc2c1` (stereo partly specified), with 0.0257; and `CC(=O)NCCCC[C@@H]1NC(=O)[C@@H]2C[C@H](C(=O)NCCCCCNC(=O)CS)[C@H](c3ccc(O)cc3)N2C1=O`, with -0.0591.
As for `C[N+](C)(C)CCCCNC(=O)[C@@H]1C[C@@H]2C(=O)N3CCC[C@H]3C(=O)N2[C@@H]1c1cccc(OCCO)c1`, the figure is -0.486.
Then `O=C(NCC(O)CO)[C@]1(Cc2ccccc2)N=C(c2ccc(OCCCO)cc2)O[C@@H]1c1ccccc1` (stereo partly specified), with 0.974; and `COC(=O)Cn1c(C(=O)N2CCCC2)cc2c1C[C@H]1CN(C(=O)c3ccccc3)[C@@](Cc3ccccc3)(C(=O)OC)[C@@H]21`, with 1.06.
As for `CCOC(=O)[C@H]1C/C=C/C[C@H](C(=O)OCC)C(=O)O[C@H]2[C@@H](OC)O[C@H](CO)[C@@H](OC(=O)Nc3ccc(Br)cc3)[C@@H]2OC1=O`, the composite z-score came to 0.827.
`CO[C@@H]1COC(=O)[C@@H]2CCCN2C(=O)CC=C[C@@H](C)[C@H](OC)COC(=O)[C@@H]2CCCN2C(=O)CC=C[C@H]1C` displayed a composite z-score of -1.36.
As for `COCCOC(=O)N1C(=O)[C@@]2(c3cc(C#CCCO)ccc31)[C@H](c1ccc(O)cc1)N1[C@H](c3ccccc3)[C@H](c3ccccc3)OC(=O)[C@H]1[C@@H]2C(=O)Nc1nc2ccccc2s1`, the figure is 0.0742.
As for `COc1cc2c(cc1OC)CN(C(=O)[C@@H]1[C@H]3C(=O)O[C@H](c4ccccc4)[C@H](c4ccccc4)N3[C@H](c3ccccc3OCCO)[C@@]13C(=O)Nc1ccccc13)CC2`, the figure is 0.665.
`COc1ccc([Si](C)(C)[C@H]2[C@H](CCO)O[C@@]3(C(=O)N(Cc4ccc(N5CCCCC5=O)cc4)c4ccccc43)[C@@H]2C)cc1` returned a composite z-score of 0.643.
`CCCCO[C@H]1C[C@H]2C(Br)=C[C@@]1(CO)C(=O)[C@]21CO1` had a composite z-score of -1.23.
As for `CCOC(=O)C[C@H]1[C@H](OC(=O)c2ccccc2-c2ccccc2)[C@@H](NC(=O)C2CCCCC2)c2cc(OCCCO)ccc2N1C(=O)c1ccccc1`, the figure is 0.576; as for `CO[C@H]1COC(=O)[C@H](C)NC(=O)CC=C[C@@H](C)[C@H](NS(=O)(=O)c2ccc(C)cc2)COC(=O)[C@@H](OCc2ccccc2)C=C[C@@H]1C`, 0.228.
Then `CC(C)CNC(=O)[C@@]1(C)c2ccccc2C(=O)N(Cc2ccc(OC(F)(F)F)cc2)[C@H]1c1ccc(CO)cc1`, with -0.2; and `CC(C)C[C@@H]1NC(=O)[C@H]2C[C@@H](C(=O)NCCCCCC[N+](C)(C)C)[C@@H](c3ccc(O)cc3)N2C1=O`, with 0.34.
Compound `C=CC[C@@]1(C(=O)NCC(O)CO)N=C(c2ccc(OCCCO)cc2)O[C@@H]1c1ccccc1CN=[N+]=[N-]` (stereo partly specified) yielded a composite z-score of 0.988.
